# The source made the active and inactive calls. The calls were made as follows: active = hit-call score of the fitted dose curve at least 0.9, where 1 is the maximum; inactive = score below 0.9.
# Legend:
# [1] = read-out: Macrophage colony-stimulating factor (MCSF), CSF1 (gene 1435); experiment: BSK_hDFCGF_MCSF: BioMAP Diversity Plus: hDFCGF Assay for Macrophage colony-stimulating factor (MCSF) Biomarker Activity (AID 2283060); details: primary human foreskin fibroblasts; actives raise or lower the signal
# How it was run: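 M-CSF levels read by ELISA at 24 h post-dosing in human skin fibroblasts. Parallel cultures stained with SRB assessed cytotoxicity at the same time point; response fitted in both directions against the DMSO baseline.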
# [2] = BSK_hDFCGF_SRB: Viability Assessment in the BioMAP Diversity Plus: hDFCGF Assay (AID 2283061); details: primary human foreskin fibroblasts;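 also: cells exposed to compound for 24 h before the read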
# How it was run: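 Viability was read as total protein: after 10% TCA fixation, wells were stained with 0.1% sulforhodamine B and read at 560 nm. Primary human foreskin fibroblasts were dosed for 24 h, with bidirectional fitting versus DMSO.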
# [3] = read-out: TIMP metallopeptidase inhibitor 1 (TIMP1), TIMP1 (gene 7076); experiment: BSK_hDFCGF_TIMP1: BioMAP Diversity Plus: hDFCGF Assay for TIMP metallopeptidase inhibitor 1 (TIMP1) Biomarker Activity (AID 2283062); details: primary human foreskin fibroblasts; actives raise or lower the signal
# How it was run: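 TIMP-1 measured by ELISA 24 h after chemical dosing of primary human skin fibroblasts, with gain or loss fitted relative to DMSO. Parallel SRB staining (560 nm) monitored overt cytotoxicity.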
# [4] = read-out: Monokine induced gamma interferon (MIG), CXCL9 (gene 4283); experiment: BSK_hDFCGF_MIG: BioMAP Diversity Plus: hDFCGF Assay for Monokine induced gamma interferon (MIG) Biomarker Activity (AID 2283063); details: primary human foreskin fibroblasts; actives raise or lower the signal
# How it was run: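 Human primary foreskin fibroblasts in the hDFCGF system, exposed to test chemical for 24 h; MIG measured by ELISA. Bidirectional curve fitting against DMSO negative control as activity baseline.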
# [5] = read-out: Matrix Metallopeptidase 1 (MMP1), MMP1 (gene 4312); experiment: BSK_hDFCGF_MMP1: BioMAP Diversity Plus: hDFCGF Assay for Matrix Metallopeptidase 1 (MMP1) Biomarker Activity (AID 2283064); details: primary human foreskin fibroblasts; actives raise or lower the signal
# How it was run: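 hDFCGF primary fibroblasts (human foreskin); chemical added; 24 h; MMP1 by ELISA; bidirectional fit vs DMSO.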
# [6] = read-out: Vascular cell adhesion molecule 1 (VCAM1), VCAM1 (gene 7412); experiment: BSK_hDFCGF_VCAM1: BioMAP Diversity Plus: hDFCGF Assay for Vascular cell adhesion molecule 1 (VCAM1) Biomarker Activity (AID 2283065); details: primary human foreskin fibroblasts; actives raise or lower the signal;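 as to AC50: VCAM-1 protein level quantified by ELISA after 24 h chemical exposure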
# How it was run: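 ELISA readout of VCAM-1 on human dermal fibroblast primary cultures, 24 h after chemical exposure. Gain or loss of signal fitted in both directions against DMSO baseline.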
# [7] = read-out: Plasminogen activator inhibitor-1 (PAI1), SERPINE1 (gene 5054); experiment: BSK_hDFCGF_PAI1: BioMAP Diversity Plus: hDFCGF Assay for Plasminogen activator inhibitor-1 (PAI1) Biomarker Activity (AID 2283066); details: primary human foreskin fibroblasts; actives raise or lower the signal
# How it was run: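 Human foreskin fibroblast primary cells, 24 h chemical exposure; PAI-1 measured by ELISA. Bidirectional fitting relative to DMSO; parallel cultures stained with SRB for total protein to flag overt cytotoxicity.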
# [8] = read-out: Intercellular Adhesion Molecule 1 (ICAM1), ICAM1 (gene 3383); experiment: BSK_KF3CT_ICAM1: BioMAP Diversity Plus: KF3CT Assay for Intercellular Adhesion Molecule 1 (ICAM1) Biomarker Activity (AID 2283067); details: primary human keratinocytes with fibroblasts; actives raise or lower the signal
# How it was run: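 Cell-surface ICAM-1 was measured by ELISA 24 h after dosing primary human skin keratinocytes co-cultured with fibroblasts. Parallel SRB staining tracked overt cytotoxicity. Gain or loss of signal was fitted relative to DMSO.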
# [9] = read-out: Interferon-gamma inducible Protein 10 (IP10), CXCL10 (gene 3627); experiment: BSK_KF3CT_IP10: BioMAP Diversity Plus: KF3CT Assay for Interferon-gamma inducible Protein 10 (IP10) Biomarker Activity (AID 2283068); details: primary human keratinocytes with fibroblasts; actives raise or lower the signal
# How it was run: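 Signal is secreted/surface IP-10 by ELISA in a human primary skin co-culture of keratinocytes and foreskin fibroblasts, taken 24 h post-dosing; DMSO served as negative control.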
# [10] = BSK_KF3CT_SRB: Viability Assessment in the BioMAP Diversity Plus: KF3CT Assay (AID 2283069); details: primary human keratinocytes with fibroblasts;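 also: total protein by sulforhodamine B staining as a cytotoxicity measure; read 24 h after compound addition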
# How it was run: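 Keratinocytes co-cultured with foreskin fibroblasts (human primary); chemical added, 24 h; fix 10% TCA, stain 0.1% SRB, A560. Bidirectional fit vs DMSO.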
# [11] = read-out: Interleukin-1 alpha (IL1a), IL1A (gene 3552); experiment: BSK_KF3CT_IL1a: BioMAP Diversity Plus: KF3CT Assay for Interleukin-1 alpha (IL1a) Biomarker Activity (AID 2283070); details: primary human keratinocytes with fibroblasts; actives raise or lower the signal
# How it was run: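 Chemicals were dosed onto co-cultured human keratinocytes and foreskin fibroblasts, IL-1a was quantified by ELISA at 24 h, and activity was fitted in both directions relative to DMSO controls.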
# [12] = read-out: TIMP metallopeptidase inhibitor 2 (TIMP2), TIMP2 (gene 7077); experiment: BSK_KF3CT_TIMP2: BioMAP Diversity Plus: KF3CT Assay for TIMP metallopeptidase inhibitor 2 (TIMP2) Biomarker Activity (AID 2283071); details: primary human keratinocytes with fibroblasts; actives raise or lower the signal
# How it was run: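 Co-culture of human primary keratinocytes and foreskin fibroblasts, measured 24 h after chemical dosing. TIMP-2 quantified by ELISA and fitted in both directions relative to DMSO. Cytotoxicity checked in parallel cultures by SRB total-protein staining.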
# [13] = read-out: Transforming growth factor beta 1 (TGFb1), TGFB1 (gene 7040); experiment: BSK_KF3CT_TGFb1: BioMAP Diversity Plus: KF3CT Assay for Transforming growth factor beta 1 (TGFb1) Biomarker Activity (AID 2283072); details: primary human keratinocytes with fibroblasts; actives raise or lower the signal
# How it was run: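 Human keratinocyte/foreskin fibroblast co-culture; TGF-b1 measured by ELISA 24 h after dosing, fitted bidirectionally versus DMSO. Cytotoxicity checked in parallel cultures by total protein (SRB staining, 560 nm).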
# [14] = read-out: C-C motif chemokine 2 (Homo sapiens) (UniProt P13500); experiment: BSK_KF3CT_MCP1: BioMAP Diversity Plus: KF3CT Assay for Monocyte Chemoattractant Protein 1 (MCP1/CCL2) Biomarker Activity (AID 2283073); details: primary human keratinocytes with fibroblasts; actives raise or lower the signal
# How it was run: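 ELISA read-out of MCP-1, 24 h post-dose, in primary human skin keratinocytes co-cultured with fibroblasts. Parallel SRB staining monitors cytotoxicity; changes fitted both directions relative to DMSO.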
# [15] = read-out: Matrix Metallopeptidase 9 (MMP9), MMP9 (gene 4318); experiment: BSK_KF3CT_MMP9: BioMAP Diversity Plus: KF3CT Assay for Matrix Metallopeptidase 9 (MMP9) Biomarker Activity (AID 2283074); details: primary human keratinocytes with fibroblasts; actives raise or lower the signal;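 as to AC50: MMP9 protein level quantified by ELISA in the co-culture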
# How it was run: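 Human keratinocyte/foreskin fibroblast co-culture; compound added; 24 h; MMP-9 by ELISA; bidirectional fit vs DMSO baseline.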
# [16] = read-out: urokinase plasminogen activator (uPA), PLAU (gene 5328); experiment: BSK_KF3CT_uPA: BioMAP Diversity Plus: KF3CT Assay for urokinase plasminogen activator (uPA) Biomarker Activity (AID 2283075); details: primary human keratinocytes with fibroblasts; actives raise or lower the signal
# How it was run: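 ELISA readout of uPA, analyzed for signal gain or loss relative to DMSO, from a human primary keratinocyte–foreskin fibroblast co-culture measured 24 h after chemical treatment.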
# CD40, CD40 (gene 958) = experiment: BSK_LPS_CD40: BioMAP Diversity Plus: LPS Assay for CD40 Biomarker Activity (AID 2283076); details: primary human HUVEC with PBMC; actives raise or lower the signal
# How it was run: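 In the LPS system of human endothelial cells with peripheral blood mononuclear cells, CD40 levels were read by ELISA 24 h post-treatment. Signal changes in either direction were fitted against the DMSO baseline, with parallel SRB protein staining.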
# [17] = read-out: E-selectin (Homo sapiens) (UniProt P16581); experiment: BSK_LPS_Eselectin: BioMAP Diversity Plus: LPS Assay for Eselectin Biomarker Activity (AID 2283077); details: primary human HUVEC with PBMC; actives raise or lower the signal
# How it was run: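 E-selectin ELISA on LPS-stimulated endothelial cell/PBMC co-cultures, read 24 h post-treatment; gains and losses fitted against DMSO. Parallel SRB staining (0.1% SRB after 10% TCA fixation, 560 nm) flags overt cytotoxicity.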
# [18] = read-out: Interleukin-8 (IL8), CXCL8 (gene 3576); experiment: BSK_LPS_IL8: BioMAP Diversity Plus: LPS Assay for Interleukin-8 (IL8) Biomarker Activity (AID 2283078); details: primary human HUVEC with PBMC; actives raise or lower the signal
# How it was run: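 ELISA read-out of IL-8 after 24 h chemical treatment of LPS-activated endothelial/PBMC human primary co-cultures. Changes either up or down relative to DMSO; overt cytotoxicity checked by sulforhodamine B staining in parallel wells.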
# [19] = BSK_LPS_SRB: Viability Assessment in the BioMAP Diversity Plus: LPS Assay (AID 2283079); details: primary human HUVEC with PBMC;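 also: total protein by sulforhodamine B absorbance as a cytotoxicity measure; measured one day after compound addition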
# How it was run: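 SRB viability endpoint: cells fixed with 10% TCA, stained with 0.1% SRB, read at 560 nm, 24 h post-dose. HUVEC/PBMC co-culture; signal change in either direction scored relative to DMSO.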
# Chain of E-selectin (Homo sapiens) (P16581 whole entry, looked up): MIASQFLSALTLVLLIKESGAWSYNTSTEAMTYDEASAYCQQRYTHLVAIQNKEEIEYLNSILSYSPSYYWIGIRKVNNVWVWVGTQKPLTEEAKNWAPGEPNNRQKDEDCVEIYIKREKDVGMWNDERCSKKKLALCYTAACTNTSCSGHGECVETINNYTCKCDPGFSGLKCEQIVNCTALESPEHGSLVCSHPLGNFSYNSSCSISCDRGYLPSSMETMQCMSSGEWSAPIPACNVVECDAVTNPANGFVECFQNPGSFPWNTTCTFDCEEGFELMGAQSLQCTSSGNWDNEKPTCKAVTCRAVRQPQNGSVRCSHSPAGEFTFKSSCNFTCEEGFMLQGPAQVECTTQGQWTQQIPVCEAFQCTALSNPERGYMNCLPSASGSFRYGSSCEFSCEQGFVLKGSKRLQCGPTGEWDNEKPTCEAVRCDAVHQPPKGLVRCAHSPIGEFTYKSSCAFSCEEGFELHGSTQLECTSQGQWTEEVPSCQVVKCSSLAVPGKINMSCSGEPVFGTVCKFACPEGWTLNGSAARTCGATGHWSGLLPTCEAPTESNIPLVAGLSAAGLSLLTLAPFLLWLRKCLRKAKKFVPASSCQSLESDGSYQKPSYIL
smiles,measurement,setting,value
Cc1ccc(N=CN(C)C=Nc2ccc(C)cc2C)c(C)c1,AC50,[1],15.2 µM (active)
same,AC50,[2],28.4 µM (active)
same,AC50,[3],31 µM (active)
same,AC50,[4],29.7 µM (active)
same,AC50,[5],33.2 µM (active)
same,AC50,[6],15.8 µM (active)
same,AC50,[7],29.7 µM (active)
same,outcome,[8],inactive
same,AC50,[9],32.7 µM (active)
same,AC50,[10],28.6 µM (active)
same,outcome,[11],inactive
same,AC50,[12],26.2 µM (active)
same,outcome,[13],inactive
same,outcome,[14],inactive
same,AC50,[15],31.3 µM (active)
same,AC50,[16],26.9 µM (active)
same,AC50,"CD40, CD40 (gene 958)",29.5 µM (active)
same,AC50,[17],31.1 µM (active)
same,AC50,[18],33.6 µM (active)
same,AC50,[19],31.7 µM (active)
CC(C)N1C(=O)c2ccccc2NS1(=O)=O,outcome,[1],inactive
same,outcome,[2],inactive
same,AC50,[3],3.97 µM (active)
same,outcome,[4],inactive
same,outcome,[5],inactive
same,outcome,[6],inactive
same,outcome,[7],inactive
same,outcome,[8],inactive
same,outcome,[9],inactive
same,outcome,[10],inactive
same,outcome,[11],inactive
same,outcome,[12],inactive
same,outcome,[13],inactive
same,AC50,[14],0.535 µM (active)
same,outcome,[15],inactive
same,outcome,[16],inactive
same,outcome,"CD40, CD40 (gene 958)",inactive
same,outcome,[17],inactive
same,outcome,[19],inactive
CC1(C)C(C(=O)OC(C#N)c2cccc(Oc3ccccc3)c2)C1(C)C (centres undefined),outcome,[1],inactive
same,outcome,[2],inactive
same,outcome,[3],inactive
same,outcome,[4],inactive
same,AC50,[5],3.02 µM (active)
same,outcome,[6],inactive
same,outcome,[7],inactive
same,outcome,[8],inactive
same,outcome,[9],inactive
same,outcome,[10],inactive
same,outcome,[11],inactive
same,outcome,[12],inactive
same,outcome,[13],inactive
same,outcome,[14],inactive
same,AC50,[15],5.56 µM (active)
same,outcome,[16],inactive
same,AC50,"CD40, CD40 (gene 958)",12.9 µM (active)
same,outcome,[17],inactive
same,outcome,[18],inactive
same,outcome,[19],inactive
